Drawing on PubChem BioAssay (NCI), this text covers growth inhibition for 21 compounds.

Test [1] can be described thus: NCI Yeast Anticancer Drug Screen. Data for the rad50 strain (AID 155).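 Also: 0% = growth of vehicle-only cultures of the same strain.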 The conditions noted are these: S. cerevisiae rad50 strain growth inhibition; at 50.0 µM; active compounds read high. In outline:
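Inhibition values express reduced yeast growth in compound-treated cultures relative to vehicle-treated controls.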

Test [2] is described as follows: NCI Yeast Anticancer Drug Screen. Data for the mec2-1 strain (AID 157). The conditions noted are these: S. cerevisiae mec2-1 strain, at 50.0 µM, active compounds read high. In outline: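 Each compound was tested on mec2-1 yeast, a strain altered in DNA damage repair or cell cycle control. Growth inhibition is reported relative to vehicle.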
The nature of test [3]: NCI Yeast Anticancer Drug Screen. Data for the sgs1 mgt1 strain (AID 161).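 Also: 0% = growth of cultures given vehicle only.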 The conditions noted are these: S. cerevisiae sgs1 mgt1 strain, at 50.0 µM, active compounds read high. In outline:
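Genetically altered yeast, compound exposure, growth inhibition relative to vehicle.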

A short description of test [4]: NCI Yeast Anticancer Drug Screen. Data for the cln2 rad14 strain (AID 165).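 Also: 0% = growth equal to vehicle treated cultures.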 The conditions noted are these: S. cerevisiae cln2 rad14 strain, at 50.0 µM, active compounds read high. In outline:
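Test compounds were added to cln2 rad14 yeast cultures; inhibition of growth was then determined by comparison with vehicle treatment.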

Test [5] in a line: NCI Yeast Anticancer Drug Screen. Data for the bub3 strain (AID 167). The conditions noted are these: S. cerevisiae bub3 mutant strain, at 50.0 µM, active compounds read high. The essentials:
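Steps: expose the mutant yeast strain to compound; grow alongside vehicle-treated cultures; measure growth; express inhibition against the vehicle cultures.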

A short description of test [6]: NCI Yeast Anticancer Drug Screen. Data for the mlh1 rad18 strain (AID 175). As to conditions: S. cerevisiae mlh1 rad18 strain growth inhibition; at 50.0 µM; active compounds read high. In outline: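 Inhibition values reflect reduced growth of mutant yeast versus vehicle-treated controls following compound exposure; the mutations affect DNA damage repair.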

About 79,000 compounds went through this panel and 15% of them were active in at least one assay; those are over-represented in the sample as a whole. Values without a mark were called inactive. Activity calls are given as the source filed them. Rule as the data show it: active = growth inhibition above about 70%; inactive = the rest.

On to `CCOc1ccccc1NC(=O)C1=C(C)NC(C)=C(C(=O)Nc2ccccc2OCC)C1c1ccc(NC(C)=O)cc1`, for which the growth inhibition in test [1] is -30.1%; in test [2], -10.8%; in test [3] it was -15.4%; in test [4], -5.9%; in test [5], -22.2%; in test [6] it was 11.7%.

In the case of `CC1(C)OC2(CC1C1(C)C=CC(=O)O1)CC1C(O)(CCC34CC13C(=O)OC4c1ccoc1)O2` (configuration not stated), the growth inhibition is 3.95% in test [1]; -17.3% in test [2]; 3.15% in test [3]; 6.2% in test [4]; -3.1% in test [5]; 10.2% in test [6].

As for `CCCS(=O)(=O)CCC(=O)c1cccs1`, the growth inhibition in test [1] was -0.05%; in test [2] it was -12.1%; in test [3], -8.4%; in test [4], -19%; in test [5], -1.85%; in test [6], 5.95%.

As for `C1=CCC(C(Cc2ccccc2)N2CCCCC2)CC1` (configuration not stated), the growth inhibition was 15.8% in test [1]; 1% in test [2]; 23.9% in test [3]; -27.4% in test [4]; 11.2% in test [5]; 24.1% in test [6].

In the case of `COc1ccc(NNc2ccc(OC)cc2)cc1`, the growth inhibition in test [1] is 0.95%; in test [2], 7.65%; in test [3], -4.7%; in test [4], 17.9%; in test [5], -5.1%; in test [6], -9.5%.

`CN1C(c2ccccc2)=C(C#N)C(=O)CC(c2ccccc2)N1C` (configuration not stated): the growth inhibition was 26.1% in test [1]; 11.6% in test [2]; 30.2% in test [3]; 14.8% in test [4]; 11.4% in test [5]; 21.2% in test [6].

Regarding `O=C1C2Nc3ccccc3N=C2OC1c1cccc([N+](=O)[O-])c1` (configuration not stated), the growth inhibition is 16.3% in test [1]; 15.6% in test [2]; 22.9% in test [3]; 16.9% in test [4]; 20.6% in test [5]; 24.2% in test [6].

For the compound `COc1ccc(/C=C(\C(C)=O)C(=O)Nc2ccccc2)cc1`, the growth inhibition in test [1] was 21.1%; in test [2], 16.4%; in test [3] it was 22.2%; in test [4], 39.1%; in test [5], 6.2%; in test [6] it was 25.4%.

With `CC(=O)NC1C(OC2C(CO)OC(OCC3OC(n4ccc(N)nc4=O)C(O)C3O)C(NC(C)=O)C2O)OC(CO)C(O)C1O` (configuration not stated), the growth inhibition in test [1] is 31.9%; in test [2], 48.4%; in test [3] it was 2.1%; in test [4], -16.2%; in test [5], -3.45%; in test [6], 89.2% (active).

Consider `CCOC(=O)C1CC1c1c(C)c2cc3[nH]c(cc4nc(cc5nc(cc1[nH]2)C(C)=C5CCC(=O)OC)C(CCC(=O)OC)=C4C)c(C)c3C1CC1C(=O)OCC` (configuration not stated), for which the growth inhibition in test [1] was -7.25%; in test [2] it was 36.5%; in test [3] it was 29.5%; in test [4], -19.4%; in test [5] it was -6.15%; in test [6] it was 39.2%.

Take `CCCCCCCCCCCSc1ccc2ccccc2c1`: the growth inhibition in test [1] is 5.75%; in test [2], 14.7%; in test [3] it was 6.75%; in test [4], -20.5%; in test [5] it was -18.6%; in test [6], 5.3%.

For `COC(=O)CNC(=O)C1CSC(C)(C)N1` (configuration not stated), the growth inhibition in test [1] is -5.9%; in test [2], -6.65%; in test [3], -15.7%; in test [4], -12.2%; in test [5], -1.05%; in test [6] it was -9.15%.

As to `COC(=O)/C=C(\C)CC/C=C(\C)CCC1OC1(C)C` (configuration not stated), the growth inhibition is 11.9% in test [1]; 44.1% in test [2]; 84.7% (active) in test [3]; 57.3% in test [4]; 77.5% (active) in test [5]; 81.1% (active) in test [6].

With `C/C(=N/NC(N)=O)C1c2ccccc2Cc2ccccc21`, the growth inhibition in test [1] was 18.1%; in test [2], -2.25%; in test [3] it was 4.85%; in test [4] it was -0.3%; in test [5], 16.9%; in test [6] it was -8.15%.

As to `CCOc1cc2c(cc1O)C(O)C[C@@H]1[C@@H]2CC[C@]2(C)[C@@H](O)CC[C@@H]12` (some centres not stated), the growth inhibition in test [1] is 14.8%; in test [2], -7.9%; in test [3], 22.7%; in test [4] it was 11.9%; in test [5], 24.2%; in test [6], 25.1%.

Turning to `O=C1c2ccccc2C(=O)N1CCn1[nH]c(=O)c2ccccc2c1=O`, the growth inhibition in test [1] is -3.25%; in test [2] it was -10.4%; in test [3], -6.55%; in test [4], 8.9%; in test [5], -3.6%; in test [6], 14.1%.

On to `O=C(NNC(=S)NCc1ccccc1)C12CC3CC(CC(C3)C1)C2`, for which the growth inhibition in test [1] is -35.6%; in test [2] it was -10.3%; in test [3] it was -4.2%; in test [4], 2.55%; in test [5], 15.5%; in test [6] it was -5.9%.

As for `COc1ccc(C(=O)N2CCN(C)CC2)cc1OC`, the growth inhibition was 19.1% in test [1]; -3.95% in test [2]; -8.3% in test [3]; 13.4% in test [4]; 4.2% in test [6].

Consider `C[N+]1(C)CC=C(N2CCOCC2)CC1`, for which the growth inhibition was -27.6% in test [1]; -25.1% in test [2]; -18.8% in test [3]; -30% in test [4]; -14.4% in test [6].

In the case of `CN(N=O)C(=O)NCCSc1ncnc2nc[nH]c12`, the growth inhibition in test [1] was 9.75%; in test [2] it was 13.1%; in test [3], -2.25%; in test [4], -108%; in test [6] it was -17.2%.

Take `CC(=O)Nc1ccc(/C=N/NC(=S)Nc2cccc3cccnc23)cc1`: the growth inhibition in test [1] was -1.2%; in test [2], 17.9%; in test [3], -5%; in test [4], 10.5%; in test [6], -4.45%.
